Measured values published in PubChem BioAssay AID652042 (Broad Institute, 2013).
The whole screen tested about 1,100 compounds, of which about 350 (32%) were called active. No rule for the calls is given here. A selection follows. Where a call stands in place of a potency, no number is given. Potency and affinity values are given separately.

Experiment: CEM21 lymphoblast cell cytotoxicity, dose response, cytotoxicity control for viral fusion inhibitor project, CellTiter-Glo luminescence, cherry-picked (AID 652042)
Conditions: CEM21 cells viability, CellTiter-Glo ATP luminescence, 24 h; series mostly up to 35 µM

Structure (SMILES) | activity change, negative = cytotoxicity
O=C1c2cccnc2C(Nc2ccc(S(=O)(=O)N3CCCCC3)cc2)N1Cc1ccccc1 (centres undefined) | inactive
CCc1ccc(C(=O)CN2C(=O)NC(C)(c3ccc(C)cc3)C2=O)cc1 (centres undefined) | inactive
Nc1ccc(S(=O)(=O)c2ccc(N3CCOCC3)c(N)c2)cc1 | inactive
CN(C)CC(=O)Nc1ccc2c(c1)[C@H]1C[C@H](CC(=O)NCc3cccc(F)c3)O[C@@H](CO)[C@H]1O2 | inactive
COc1ccc(OC)c(NC(=O)COc2ccc3c(c2)CCC3)c1 | inactive
Cc1ccc(C(C(=O)NC(C)(C)C)N(Cc2cccs2)C(=O)c2csnn2)cc1 (centres undefined) | inactive
O=C(C[C@H]1C[C@H]2c3cc(NS(=O)(=O)c4ccc(F)cc4)ccc3O[C@H]2[C@@H](CO)O1)NCc1ccccc1F | inactive
O=C(C[C@@H]1C[C@H]2c3cc(NC(=O)C4CCOCC4)ccc3O[C@H]2[C@@H](CO)O1)NCc1ccccc1 | inactive
COCCNC(=O)C[C@@H]1C[C@H]2c3cc(N(C)C)ccc3O[C@H]2[C@@H](CO)O1 | inactive
O=C(C[C@@H]1C[C@@H]2c3cc(NC(=O)C4CCC4)ccc3O[C@@H]2[C@@H](CO)O1)NCc1ccc2c(c1)OCO2 | inactive
O=C(C[C@H]1C[C@H]2c3cc(NC(=O)C4CCC4)ccc3O[C@H]2[C@H](CO)O1)NCc1ccc2c(c1)OCO2 | inactive
O=C(C[C@H]1C[C@@H]2c3cc(NS(=O)(=O)c4ccc(F)cc4)ccc3O[C@@H]2[C@H](CO)O1)NCCc1ccccc1 | inactive
CCOC(=O)[C@H]1[C@H]2COc3ccccc3[C@@H]2N2C(=O)c3c(C)cc(C)cc3NC(=O)[C@@]12C | inactive
O=C(C[C@@H]1C[C@@H]2c3cc(NC(=O)C4CCOCC4)ccc3O[C@@H]2[C@H](CO)O1)NCc1ccccc1F | inactive
Cc1ccc(S(=O)(=O)N(C)c2ccc(C(=O)N3CCN(Cc4ccc5c(c4)OCO5)CC3)cc2)cc1 | inactive
CCC1(c2ccccc2)NC(=O)N(CC(=O)Nc2cc(S(=O)(=O)N3CCCCC3)ccc2OC(C)C)C1=O (centres undefined) | inactive
c1ccc2c(c1)OCC(c1csc3ncnc(N4CCOCC4)c13)O2 (centres undefined) | inactive
COc1ccc([C@@H]2[C@@H]3C(=O)N(C(C)(C)C)C(=O)[C@@H]3[C@]3(CC(C)C)C(=O)N(c4ccccc4)C(=O)N23)cc1 | inactive
CC12CC3CC(C)(C1)CC(C(=O)NCc1ccncc1)(C3)C2 | inactive
CCS(=O)(=O)N[C@H]1CC[C@@H](CC(=O)NCc2ccc(Cl)cc2)O[C@@H]1CO | inactive
CCc1ccc([C@H]2[C@@H]3C(=O)C[C@@H]4C(=O)N(Cc5ccccc5)C(=O)[C@@H]4[C@@H]3CN2S(=O)(=O)c2ccc(C)cc2)cc1 | inactive

Structure (SMILES) | activity change, negative = cytotoxicity
CC(=O)c1c(O)cc2c3c1OC(C)(C)C1CCC(C)(CC31)O2 (centres undefined) | inactive
Cc1nc2ccccc2n1CC(=O)NCc1ccccc1 | inactive
CCS(=O)(=O)N1Cc2ccccc2CC1C(=O)NC(C)C12CC3CC(CC(C3)C1)C2 (centres undefined) | inactive
CCOC(=O)[C@@H]1[C@H]2COc3ccc(Br)cc3[C@@H]2N2C(=O)N(c3ccc(F)cc3)C(=O)[C@@]12C | inactive
CCOC(=O)[C@@H]1[C@H]2COc3cc(OC)ccc3[C@H]2N2C(=O)N(c3cccc(F)c3)C(=O)[C@@]12C | inactive
O=C(C[C@@H]1C[C@H]2c3cc(NC(=O)Nc4ccccc4)ccc3O[C@H]2[C@H](CO)O1)NCc1cccnc1 | inactive
Cc1ccc(S(=O)(=O)N2CCN(S(=O)(=O)c3ccc(C)cc3)C2c2ccccc2)cc1 | inactive
c1ccc(CSc2nnc([C@@H]3CCCN3)o2)cc1 | inactive
O=C(C1CCCCC1)N1CCCC(c2nc3c(nnn3Cc3ccccc3)c(=O)[nH]2)C1 (centres undefined) | inactive
CCN(C[C@H]1N[C@@](C)(C(=O)OC)[C@H]2C(=O)N(Cc3ccccc3)C(=O)[C@@H]12)S(=O)(=O)c1ccc(C)cc1 | inactive
CCN(C[C@H]1N[C@@](CC)(C(=O)OC)[C@H]2C(=O)N(Cc3ccccc3)C(=O)[C@@H]12)S(=O)(=O)c1ccc(C)cc1 | inactive
O=C(c1ccc(Cl)cc1)N1CCCCC(Sc2nnc(-c3ccc4c(c3)OCO4)o2)C1=O (centres undefined) | inactive
Cc1cc(C)c(S(=O)(=O)N2CCN=C2c2ccccc2)cc1C | inactive
c1ccc2c(N3CCCCC3)ncnc2c1 | inactive
CC(C)[C@H](CN(N=O)[C@@H](Cc1ccccc1)CN(C)N=O)N(CCc1ccccc1)N=O | inactive
Cc1ccccc1-n1c(=O)c2ccccc2n2cnnc12 | inactive
COc1ccc(C(=O)NCCc2ccc(Cl)cc2)cc1S(=O)(=O)N1CCCCC1C (centres undefined) | inactive
COc1ccc(NC(=O)C(=O)NCC2CCCN2S(=O)(=O)c2cccs2)cc1 (centres undefined) | inactive
O=C(CN(c1cc(C(F)(F)F)ccc1Cl)S(=O)(=O)c1ccccc1)NCc1cccnc1 | inactive
CC(C)(C)N1C(=O)[C@H]2[C@@H](c3ccc(Br)cc3)N3C(=O)N(c4ccccc4)C(=O)[C@@]3(C)[C@H]2C1=O | inactive
COc1ccc(Nc2ncc(C(=O)N3CCN(c4ccc(F)cc4)CC3)c3ccccc23)cc1 | inactive

Structure (SMILES) | activity change, negative = cytotoxicity
CO[C@H]1CN(C)C(=O)c2cc(NC(=O)c3ccc(F)cc3)ccc2OC[C@H](C)N(C(=O)CN(C)C)C[C@@H]1C | inactive
COc1ccccc1OCC(=O)c1[nH]c(C)c(C(C)=O)c1C | inactive
Cc1cccc2cc3c(N)c(C#N)sc3nc12 | inactive
O=C1CCCc2c1[nH]c1ccc(Cl)cc21 | inactive
O=C(NNS(=O)(=O)c1ccc(F)cc1F)C1Cc2c(ccc3ccccc23)O1 (centres undefined) | inactive
C[C@@H]1CN([C@@H](C)CO)S(=O)(=O)c2ccc(-c3ccccc3)cc2O[C@H]1CN(C)S(C)(=O)=O | inactive
C[C@@H]1CN([C@H](C)CO)C(=O)c2cc(NC(=O)Nc3ccccc3)ccc2O[C@@H]1CN(C)S(=O)(=O)c1ccccc1 | inactive
COc1ccc(S(=O)(=O)Nc2ccc3c(c2)CC(=O)N([C@@H](C)CO)C[C@H](C)[C@H](CN(C)S(=O)(=O)c2ccc(C)cc2)O3)cc1 | inactive
Cc1ccc(S(=O)(=O)N(C)C[C@H]2Oc3cc(-c4cccc(F)c4)ccc3S(=O)(=O)N([C@H](C)CO)C[C@H]2C)cc1 | inactive
COc1ccc([C@@H]2[C@@H]3C(=O)N(C(C)(C)C)C(=O)[C@@H]3[C@]3(CC(C)C)C(=O)N(c4cccc(Br)c4)C(=O)N23)cc1 | inactive
COc1ccc(Cn2nnnc2C(c2cc3cccc(C)c3[nH]c2=O)N2CCOCC2)cc1 (centres undefined) | inactive
COc1ccc(C(C(=O)NC2CCCC2)N(C(=O)c2ccoc2C)c2ccc(C)cc2)cc1 (centres undefined) | inactive
O=C(NCc1ccco1)c1ccc(Cn2c(=O)c3ccccc3n(Cc3cccc(F)c3)c2=O)cc1 | inactive
CCC(=O)N(C)C(c1ccccc1Cl)c1nnnn1-c1c(C)cccc1C (centres undefined) | inactive
O=C(Nc1ccc(CN2CCS(=O)(=O)CC2)cc1)c1ccc(C(F)(F)F)cc1 | inactive
CCCCCCOc1ccc(OC(=O)c2ccncc2)cc1 | inactive
C[C@@H]1CNC(=O)c2c(C(=O)N(C)Cc3ccccc3)ncn21 | inactive
O=C1[C@H]2[C@@H](C3CC3)N3C(=O)CN(CC4CC4)C(=O)[C@@]3(Cc3ccccc3)[C@H]2C(=O)N1c1ccccc1 | inactive
Cc1ccsc1/C=N/Nc1cccc(C(=O)O)c1 | inactive
CC1(C(=O)N/N=C/c2cc3c(cc2Br)OCO3)CC1(Br)Br (centres undefined) | inactive
COc1cc(/C=N/NS(=O)(=O)c2ccc(C)cc2)ccc1OCc1ccc(C(=O)O)cc1 | inactive

Structure (SMILES) | activity change, negative = cytotoxicity
CC1(C(=O)N/N=C/c2ccc3c(c2)OCO3)CC1(Br)Br (centres undefined) | inactive
CCCn1c(=S)[nH]c2cc(C(=O)N3CCCC(C(=O)OCC)C3)ccc2c1=O (centres undefined) | inactive
Cc1cc(C(=O)CN2C(=O)c3ccccc3S2(=O)=O)c(C)n1CC1CCCO1 (centres undefined) | inactive
O=C(NC1=NCCS1)C1COc2ccccc2O1 (centres undefined) | inactive
COC(=O)c1ccc(NC(=O)c2ccc(CN3CCOCC3)cc2)cc1 | inactive
O=C(Nc1ccc(S(=O)(=O)N2CCCC2)cc1)c1ccc(CN2CCOCC2)cc1 | inactive
O=S(=O)(c1ccc(Cl)cc1)N1CCCN(c2nc3ccc(Cl)cc3s2)CC1 | inactive
O=C(CC1C(=O)NCCN1Cc1cccc(F)c1)NC1CCCCC1 (centres undefined) | inactive
CC(C)(C)c1ccc(OCCC(=O)Nc2cccc(S(=O)(=O)N3CCOCC3)c2)cc1 | inactive
COc1ccc(NC(=O)Nc2ccc3c(c2)N(C)C(=O)CS3)cc1Cl | inactive
CCOc1ccccc1N(C(=O)CNC(=O)c1ccco1)C(C(=O)NC1CCCC1)c1cccnc1 (centres undefined) | inactive
CCOc1ccc(S(=O)(=O)NCc2ccncc2)cc1 | inactive
O=C(C[C@@H]1C[C@H]2c3cc(NC(=O)C4CCOCC4)ccc3O[C@H]2[C@H](CO)O1)NCc1ccccc1F | inactive
CC(C)NC(=O)Nc1ccc2c(c1)C(=O)N([C@@H](C)CO)C[C@@H](C)[C@@H](CN(C)C(=O)CCC(F)(F)F)OCCCC[C@@H](C)O2 | inactive
CO[C@H]1CN(C)C(=O)c2cc(NC(C)=O)ccc2OC[C@@H](C)N(Cc2nccs2)C[C@H]1C | inactive
COc1ccccc1NC(=O)N[C@@H]1C=C[C@H](CC(=O)NCc2ccc(Cl)c(Cl)c2)O[C@@H]1CO | inactive
CC(NC(=O)CN(C)CC(=O)Nc1ccc(Cl)c(C(F)(F)F)c1)c1ccccc1 (centres undefined) | inactive
Cc1cccc(N2C(=O)N3[C@H](c4ccc(Br)cc4)[C@@H]4C(=O)N(C(C)(C)C)C(=O)[C@@H]4[C@]3(C)C2=O)c1 | inactive
COc1cc2c(c(OC)c1OC)[C@@]1(c3ccccc3)CCCC[C@H]1[C@@H]2NC(=O)C(F)(F)F | inactive
Cc1ccccc1OCCCCn1cnc2ccccc21 | inactive
CC[C@]1(C(=O)OC)[C@H]2C(=O)N(Cc3ccccc3)C(=O)[C@H]2[C@H]2CN=C(SCc3ccccc3)N21 | inactive
